Each structure is given as a SMILES string. Values joined by “and” are separate entries in the source; they are usually repeats but may differ in a detail not shown here. Equal values may be shown once. Records with an inconclusive call do not appear. Some structures have more than one record in an assay (separate samples or runs), and their calls can disagree. Active and inactive are the calls of the source. Unless noted, calls follow the shape of the dose curve; as a rule, active = well fitted curve in the direction sought with a large enough effect in the repeat runs; inconclusive = weak or mixed curves; inactive = no such curve, though single readings can be large; an effect the other way counts as inactive or inconclusive. Positions of bridges follow the written chain, without caps; N, C: chain ends. Non-standard residues stand in square brackets, D forms with d. Residues, ends and D or L forms follow the SMILES beside them. *: point of attachment. X2 = CC[C@H](C)CCCCC(=O)*; Dab = NCC[C@H](N)C(=O)O

A short description of assay [1]: qHTS assay to identify aromatase inhibitors - cell viability counter screen (AID 743084).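 Also: cells stimulated with testosterone during compound exposure; nearly all actives have a fitted effect of over 55% in size.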 Also: potency is read from the fitted curve at half-maximal effect.
The target in assay [2] is Aryl hydrocarbon receptor (Homo sapiens) (UniProt P35869). Briefly: qHTS assay to identify small molecule that activate the aryl hydrocarbon receptor (AhR) signaling pathway (AID 743085).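 Also: HG2L7.5c1 human HepG2 liver cells with stably integrated DRE-driven firefly reporter; series mostly up to about 70 µM; nearly all actives have a fitted effect of over 15% in size.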 A digest of the protocol:
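Steps: seed HepG2-AhR-luc cells; allow 5 h at 37C; pin-transfer test compound or vehicle; incubate 24 h at 37C; add viability dye (30 min, 37C) and read fluorescence; add luciferase substrate (30 min, RT) and read luminescence.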

The target of assay [3] is Peroxisome proliferator-activated receptor gamma (Homo sapiens) (UniProt P37231). The experiment in a line: qHTS assay to identify small molecule agonists of the peroxisome proliferator-activated receptor gamma (PPARg) signaling pathway (AID 743094; active = well fitted activation curve with a large enough effect in the signal ratio in the repeat runs, not every such curve was filed as active; the % refers to the signal ratio). A digest of the protocol:
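Cells from the PPARg UAS-bla HEK293H line are plated and incubated 5 h at 37C. Compounds in DMSO are pinned in and left 17 h at 37C. LiveBLAzer B/G substrate is then added for 1 h at room temperature before fluorescence is measured.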

A short description of assay [4]: qHTS assay to identify small molecule phospholipidosis (PLD) inducers (AID 1259344; active = well fitted curve in the direction sought with a large enough effect; an effect the other way counts as inactive or inconclusive). A digest of the protocol: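 After 4 h attachment on collagen I, HepG2 cells were dosed with compound alongside LipidTOX Red, kept 24 h at 37 C, fixed, and imaged for lamellar phospholipid pits.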
Assay [5] addresses Nuclear receptor subfamily 1 group I member 2 (Homo sapiens) (UniProt O75469). The experiment in a line: CYP3A4 induction through human pregnane X receptor (PXR) by small molecules, qHTS assay (AID 1346984). Also: nearly all actives have a fitted effect of over 40% in size. A digest of the protocol:
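Quantitative HTS in DPX-2 cells, i.e. HepG2 transfected with PXR response element and CYP3A4-promoter luciferase. Compounds in DMSO incubated 24hr at 37C; then P450-Glo CYP3A4 substrate, 3uM final, 3hr; One-Glo luminescence.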

For assay [6] the target is unchanged. Briefly: Human pregnane X receptor (PXR) activation by small molecules, qHTS assay (AID 1346985). Also: nearly all actives have a fitted effect of over 40% in size. Also: potency is read from the fitted curve at half-maximal effect. A digest of the protocol:
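DPX-2 cells (HepG2 co-transfected with a PXR response element and a CYP3A4-promoter luciferase construct) were seeded at 2,000 per well, rested 5 hr at 37C, then exposed to DMSO-dissolved compounds for 24 hr. Activation was read as luciferase luminescence.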

The nature of assay [7]: qHTS assay to identify small molecule that activate the aryl hydrocarbon receptor (AhR) signaling pathway - cell viability counter screen (AID 743086). Also: nearly all actives have a fitted effect of over 45% in size. Also: potency is read from the fitted curve at half-maximal effect. A digest of the protocol:
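HepG2-AhR-luc (HG2L7.5c1) cells, 4000/well, were preincubated 5 h at 37C, exposed to compound in qHTS format for 24 hr at 37C, then given CellTiter-Fluor for 30 min; viability was read as fluorescence in the reporter wells.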
% is scaled to controls: 0 for no effect and ±100 for the full control effect.

Chain of Peroxisome proliferator-activated receptor gamma (Homo sapiens) (P37231 whole entry, looked up): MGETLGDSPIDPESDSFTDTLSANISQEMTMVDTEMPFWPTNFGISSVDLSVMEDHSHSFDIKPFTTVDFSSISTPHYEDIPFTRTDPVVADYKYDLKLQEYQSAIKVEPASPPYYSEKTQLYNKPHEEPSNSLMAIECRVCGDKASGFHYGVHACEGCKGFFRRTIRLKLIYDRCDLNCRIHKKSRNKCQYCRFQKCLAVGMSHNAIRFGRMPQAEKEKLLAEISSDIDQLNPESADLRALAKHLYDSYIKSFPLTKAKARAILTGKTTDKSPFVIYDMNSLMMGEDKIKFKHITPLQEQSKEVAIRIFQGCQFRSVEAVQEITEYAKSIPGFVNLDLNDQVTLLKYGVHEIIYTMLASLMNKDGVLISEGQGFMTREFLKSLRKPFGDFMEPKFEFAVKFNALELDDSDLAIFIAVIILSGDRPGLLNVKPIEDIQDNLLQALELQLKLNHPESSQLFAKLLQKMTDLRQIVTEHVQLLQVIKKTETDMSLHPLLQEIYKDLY
Chain of Aryl hydrocarbon receptor (Homo sapiens) (P35869 whole entry, looked up): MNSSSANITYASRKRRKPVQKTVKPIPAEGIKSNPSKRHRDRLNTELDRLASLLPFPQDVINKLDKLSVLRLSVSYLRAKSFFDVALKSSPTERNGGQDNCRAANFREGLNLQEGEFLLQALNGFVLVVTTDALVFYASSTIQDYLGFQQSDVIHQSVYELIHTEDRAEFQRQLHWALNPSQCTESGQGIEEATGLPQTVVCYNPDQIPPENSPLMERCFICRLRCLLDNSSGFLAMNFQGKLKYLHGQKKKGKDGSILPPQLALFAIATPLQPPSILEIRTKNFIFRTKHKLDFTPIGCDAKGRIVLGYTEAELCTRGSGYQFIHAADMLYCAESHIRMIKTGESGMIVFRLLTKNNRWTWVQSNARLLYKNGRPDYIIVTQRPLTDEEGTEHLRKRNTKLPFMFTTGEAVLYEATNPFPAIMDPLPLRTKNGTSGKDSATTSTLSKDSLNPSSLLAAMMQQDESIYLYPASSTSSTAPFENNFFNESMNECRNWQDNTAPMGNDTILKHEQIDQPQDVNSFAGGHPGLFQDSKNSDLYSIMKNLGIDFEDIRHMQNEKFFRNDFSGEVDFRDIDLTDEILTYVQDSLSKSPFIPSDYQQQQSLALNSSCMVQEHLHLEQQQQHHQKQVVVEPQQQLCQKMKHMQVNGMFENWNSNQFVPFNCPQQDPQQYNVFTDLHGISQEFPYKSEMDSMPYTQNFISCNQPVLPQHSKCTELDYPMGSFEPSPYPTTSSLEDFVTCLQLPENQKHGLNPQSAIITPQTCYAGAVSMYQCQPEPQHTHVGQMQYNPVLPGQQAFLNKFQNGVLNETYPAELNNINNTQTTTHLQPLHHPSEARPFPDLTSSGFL

In the case of `O=C(OC[C@H]1O[C@](O)(COC(=O)c2cccnc2)[C@@H](OC(=O)c2cccnc2)[C@@H]1OC(=O)c1cccnc1)c1cccnc1`, the Potency entry in assay [1], in assay [2], in assay [3], in assay [4], in assay [5] and in assay [6] was “inactive” throughout.
On to `C=CCNC1=C2C[C@@H](C)C[C@H](OC)[C@H](O)[C@@H](C)/C=C(\C)[C@H](OC(N)=O)[C@@H](OC)/C=C\C=C(/C)C(=O)NC(=CC1=O)C2=O`, for which the Potency entry in assay [2], in assay [7], in assay [4] and in assay [5] was “inactive” in each case. Also, the Potency in assay [6] is 6.31 µM (active).
On to `CCCc1ccc(C(=O)O)cc1`, for which the Potency result in assay [1], in assay [2], in assay [7], in assay [3], in assay [4] and in assay [5] was “inactive” each time. Also, the Potency result in assay [6] was “inactive”.
For the compound `CC(=O)N[C@@H]([C@@H](O)[C@H](O)[C@H](O)CO)[C@@H](O)CC(=O)C(=O)O`, the Potency result in assay [1], in assay [2], in assay [7], in assay [3], in assay [4] and in assay [5] was “inactive” in each case. The Potency entry in assay [6] was “inactive”.
On to `COc1ccc(CCNC[C@H](O)c2ccc(O)cc2)cc1OC`, for which the Potency result in assay [1], in assay [7], in assay [3], in assay [4], in assay [5] and in assay [6] was “inactive” throughout.
As to `O=C(O)C1=C(CSc2nnnn2CS(=O)(=O)O)CS[C@@H]2[C@H](NC(=O)[C@H](O)c3ccccc3)C(=O)N12`, the Potency entry in assay [1], in assay [2], in assay [7], in assay [3], in assay [4] and in assay [5] was “inactive” in each case. Moreover, the Potency result in assay [6] is “inactive”.
`CC[C@H](C)CCCCC(=O)N[C@@H](CCN)C(=O)N[C@H](C(=O)N[C@@H](CCN)C(=O)N[C@H]1CCNC(=O)[C@@H]([C@H](C)O)NC(=O)[C@H](CCN)NC(=O)[C@H](CCN)NC(=O)[C@H](CC(C)C)NC(=O)[C@@H](CC(C)C)NC(=O)[C@H](CCN)NC1=O)[C@@H](C)O` (X2-[Dab]T[Dab][Dab][Dab][dL]L[Dab][Dab][dT]; lactam 4-C): the Potency entry in assay [1], in assay [2], in assay [7], in assay [3], in assay [4] and in assay [5] was “inactive” each time. The Potency entry in assay [6] is “inactive”.
Consider `CCOC(=O)c1c[nH]c2cc(OCC(C)C)c(OCC(C)C)cc2c1=O`, for which the Potency entry in assay [1], in assay [7], in assay [3], in assay [4], in assay [5] and in assay [6] was “inactive” each time.
For the compound `CC(=O)[C@@]1(O)CC[C@H]2[C@@H]3C=C(Cl)C4=CC(=O)[C@@H]5C[C@@H]5[C@]4(C)[C@H]3CC[C@@]21C`, the Potency entry in assay [1], in assay [2], in assay [7], in assay [3], in assay [4] and in assay [5] was “inactive” in each case. The Potency entry in assay [6] is “inactive”.
For the compound `O=C1NCCN1c1ncc([N+](=O)[O-])s1`, the Potency result in assay [1], in assay [2], in assay [7], in assay [3], in assay [4] and in assay [5] was “inactive” throughout. In addition, the Potency result in assay [6] was “inactive”.
In the case of `CC(=O)[C@]1(O)Cc2c(O)c3c(c(O)c2[C@@H](O[C@H]2C[C@H](N)[C@H](O)[C@H](C)O2)C1)C(=O)c1c(O)cccc1C3=O`, the Potency in assay [1] was 26.6 µM (active); in assay [7], 4.73 µM (active) and 13.3 µM (active); in assay [6] it was 14.1 µM (active) and inactive. Further, the Potency entry in assay [2] and in assay [5] was “inactive” in each case. For the same compound, the PLD induction in assay [4] was -0.0504% [at 7.66 µM] (inactive).
`Cc1nc(NS(=O)(=O)c2ccc(N)cc2)nc(C)c1Br`: the Potency result in assay [1], in assay [2], in assay [7], in assay [3], in assay [4] and in assay [5] was “inactive” throughout. The Potency entry in assay [6] is “inactive”.
In the case of `CC(C)CN(C[C@@H](OP(=O)(O)O)[C@H](Cc1ccccc1)NC(=O)O[C@H]1CCOC1)S(=O)(=O)c1ccc(N)cc1`, the Potency result in assay [1], in assay [2], in assay [7], in assay [4] and in assay [5] was “inactive” in each case. Moreover, the Potency in assay [6] is 10 µM (active).
Regarding `O=c1oc2cc(O)ccc2s1`, the Potency result in assay [1], in assay [2], in assay [7], in assay [3], in assay [4] and in assay [5] was “inactive” each time. Also, the Potency entry in assay [6] is “inactive”.
For `CC(=O)O[C@]1(C(C)=O)CC[C@H]2[C@@H]3CCC4=CC(=O)CC[C@]4(C)[C@@]3(F)[C@@H](O)C[C@@]21C`, the Potency result in assay [1], in assay [2], in assay [7], in assay [3], in assay [4] and in assay [5] was “inactive” throughout. Besides, the Potency entry in assay [6] was “inactive”.
Take `CC(C)(C)C(=O)OCOC(=O)[C@@H]1N2C(=O)[C@@H](N=CN3CCCCCC3)[C@H]2SC1(C)C`: the Potency result in assay [2], in assay [7], in assay [3], in assay [4], in assay [5] and in assay [6] was “inactive” throughout.
Turning to `CC1CS(=O)(=O)CCN1/N=C/c1ccc([N+](=O)[O-])o1` (stereo not given), the Potency result in assay [1], in assay [2], in assay [3], in assay [4], in assay [5] and in assay [6] was “inactive” throughout.
On to `C[C@]12CC[C@@H]3c4ccc(OC(=O)c5ccccc5)cc4CC[C@H]3[C@@H]1CC[C@@H]2O`, for which the Potency entry in assay [1], in assay [2], in assay [7], in assay [3], in assay [4] and in assay [5] was “inactive” each time. Besides, the Potency result in assay [6] was “inactive”.
On to `O=C(c1cc2ccccc2o1)N1CCN(Cc2ccccc2)CC1`, for which the Potency result in assay [1], in assay [7], in assay [3], in assay [4], in assay [5] and in assay [6] was “inactive” each time.
As for `CC(C)CN(C[C@@H](O)[C@H](Cc1ccccc1)NC(=O)O[C@@H]1CCOC1)S(=O)(=O)c1ccc(N)cc1`, the Potency entry in assay [1], in assay [2], in assay [7], in assay [3], in assay [4] and in assay [5] was “inactive” throughout. The Potency in assay [6] was 2.82 µM (active).

The record behind these values is PubChem BioAssay (Tox21).
